Measurements from PubChem BioAssay (NCATS).
Results filed as inconclusive are left out. Active and inactive are the calls of the source. Calls come from the whole dose curve; as a rule, active = well fitted cell-killing curve with a large enough effect; inconclusive = small, poorly fitted or top-dose-only effect, or effect the other way; inactive = flat fitted curve, though single readings scatter. Where a SMILES comes first, the peptide text is derived from it. [ ]: non-standard residue; d: D form. ξ: configuration not given here. ξLac(3-iPr) = CC(C)CC(O)C(=O)O; NMeV = CN[CH](C(=O)O)C(C)C; βAla = NCCC(=O)O

How the values were obtained:
Assay in all cases: Primary qHTS to identify gynecologic anti-cancer compounds using libraries of approved drugs and bioactive compounds (AID 1345084); note: nearly all actives have a fitted effect of over 55% in size
C33A = conditions: Gynecologic cancer cell panel viability, ATPlite luminescence, 48 h; series mostly up to 57.5 µM
Outline: (§1)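 Cell viability after 48 h drug treatment, ATPlite luminescence readout; five doses.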

CASKI = conditions: Gynecologic cancer cell panel viability, ATPlite luminescence, 48 h; series mostly up to 57.5 µM
Outline: as §1

Es-2 = conditions: Gynecologic cancer cell panel viability, ATPlite luminescence, 48 h; series mostly up to 57.5 µM
Outline: as §1

HeLa = conditions: Gynecologic cancer cell panel viability, ATPlite luminescence, 48 h; series mostly up to 57.5 µM
Outline: as §1

Hek293T = conditions: Gynecologic cancer cell panel viability, ATPlite luminescence, 48 h, control line for the selectivity index; series mostly up to 57.5 µM
Outline: as §1

JEG-3 = conditions: Gynecologic cancer cell panel viability, ATPlite luminescence, 48 h; series mostly up to 57.5 µM
Outline: as §1

OV90 = conditions: Gynecologic cancer cell panel viability, ATPlite luminescence, 48 h; series mostly up to 57.5 µM
Outline: as §1

PA-1 = conditions: Gynecologic cancer cell panel viability, ATPlite luminescence, 48 h; series mostly up to 57.5 µM
Outline: as §1

SKOV3 = conditions: Gynecologic cancer cell panel viability, ATPlite luminescence, 48 h; series mostly up to 57.5 µM
Outline: as §1

Tov-21-G = conditions: Gynecologic cancer cell panel viability, ATPlite luminescence, 48 h; series mostly up to 57.5 µM
Outline: as §1

Tov112D = conditions: Gynecologic cancer cell panel viability, ATPlite luminescence, 48 h; series mostly up to 57.5 µM
Outline: as §1
% is set by controls: 0 for no effect and ±100 for the full control effect.

Cc1cccc(Oc2cnc(=O)[nH]c2)c1
inactive: Potency (C33A) | Potency (CASKI) | Potency (Es-2) | Potency (HeLa) | Potency (Hek293T) | Potency (JEG-3) | Potency (OV90) | Potency (PA-1) | Potency (SKOV3) | Potency (Tov-21-G) | Potency (Tov112D)

CCc1c(C)nc2c(-c3cnn(-c4cc(CO)ccn4)c3)c[nH]n2c1=O
inactive: Potency (C33A) | Potency (CASKI) | Potency (Es-2) | Potency (HeLa) | Potency (Hek293T) | Potency (JEG-3) | Potency (OV90) | Potency (PA-1) | Potency (SKOV3) | Potency (Tov-21-G) | Potency (Tov112D)

OC[C@H]1O[C@@H](OC(CCCCc2ccc(O)cc2)CCc2ccc(O)cc2)[C@H](O)[C@@H](O)[C@@H]1O (some centres not stated)
inactive: Potency (C33A) | Potency (CASKI) | Potency (Es-2) | Potency (HeLa) | Potency (Hek293T) | Potency (JEG-3) | Potency (OV90) | Potency (PA-1) | Potency (SKOV3) | Potency (Tov-21-G) | Potency (Tov112D)

C[C@@]12CC[C@@H]3[C@@](CC[C@H]4[C@@]3(C)CCC[C@@]4(C)C(=O)O)(CC1=O)C2
inactive: Potency (C33A) | Potency (CASKI) | Potency (Es-2) | Potency (HeLa) | Potency (Hek293T) | Potency (JEG-3) | Potency (OV90) | Potency (PA-1) | Potency (SKOV3) | Potency (Tov-21-G) | Potency (Tov112D)

CC1(C)CC[C@]2(C(=O)O[C@@H]3O[C@H](CO)[C@@H](O)[C@H](O)[C@H]3O)CC[C@]3(C)C(=CCC4[C@@]5(C)CC[C@H](O[C@@H]6O[C@H](C(=O)O)[C@@H](O)[C@H](O)[C@H]6O)C(C)(C)C5CC[C@]43C)C2C1 (some centres not stated)
inactive: activity change, negative = cytotoxicity (C33A) 3.23% [at 11.6 µM] | activity change, negative = cytotoxicity (CASKI) -0.46% [at 11.6 µM] | activity change, negative = cytotoxicity (Es-2) 6.53% [at 11.6 µM] | activity change, negative = cytotoxicity (HeLa) 7.58% [at 11.6 µM] | activity change, negative = cytotoxicity (Hek293T) 5.45% [at 11.6 µM] | activity change, negative = cytotoxicity (JEG-3) 7.56% [at 11.6 µM] | activity change, negative = cytotoxicity (OV90) -4.22% [at 11.6 µM] | activity change, negative = cytotoxicity (PA-1) 9.38% [at 11.6 µM] | activity change, negative = cytotoxicity (SKOV3) 0% [at 11.6 µM] | activity change, negative = cytotoxicity (Tov-21-G) 5.62% [at 11.6 µM] | activity change, negative = cytotoxicity (Tov112D) 11.2% [at 11.6 µM]

C[C@@H]1O[C@@H](O[C@H]2[C@H](O[C@H]3CC[C@@]4(C)C(CC[C@]5(C)C4CC=C4[C@@H]6CC(C)(C)CC[C@]6(C(=O)O[C@@H]6OC[C@H](O)[C@H](O)[C@H]6O[C@@H]6O[C@@H](C)[C@H](O[C@@H]7O[C@H](CO)[C@@H](O)[C@H](O)[C@H]7O)[C@H](O)[C@H]6O)[C@H](O)C[C@]45C)C3(C)C)O[C@H](CO)[C@@H](O[C@@H]3OC[C@@H](O)[C@H](O)[C@H]3O)[C@@H]2O)[C@H](O)[C@H](O)[C@H]1O (some centres not stated)
inactive: activity change, negative = cytotoxicity (C33A) -7.19% [at 6.55 µM] | activity change, negative = cytotoxicity (CASKI) 6.32% [at 6.55 µM] | activity change, negative = cytotoxicity (Es-2) 0.0947% [at 6.55 µM] | activity change, negative = cytotoxicity (HeLa) -17.4% [at 6.55 µM] | activity change, negative = cytotoxicity (Hek293T) 6.66% [at 6.55 µM] | activity change, negative = cytotoxicity (JEG-3) 5.72% [at 6.55 µM] | activity change, negative = cytotoxicity (OV90) 11.1% [at 6.55 µM] | activity change, negative = cytotoxicity (PA-1) 4.23% [at 6.55 µM] | activity change, negative = cytotoxicity (SKOV3) -6.09% [at 6.55 µM] | activity change, negative = cytotoxicity (Tov-21-G) 2.71% [at 6.55 µM] | activity change, negative = cytotoxicity (Tov112D) -23.4% [at 6.55 µM]

CC(=O)O[C@@H]1[C@H](O[C@@H]2O[C@@H](CO)[C@H](O)[C@H]2O)[C@@H](O[C@@H]2O[C@@H](C)[C@H](O[C@@H]3OC[C@@H](O)[C@H](O)[C@H]3O)[C@@H](O)[C@H]2O)[C@H](OC(=O)[C@]23CCC(C)(C)C[C@H]2C2=CCC4[C@@]5(C)CC[C@H](O[C@@H]6O[C@H](C(=O)O)[C@@H](O)[C@H](O)[C@H]6O[C@@H]6O[C@H](CO)[C@H](O)[C@H](O)[C@H]6O)[C@@](C)(C=O)C5CC[C@@]4(C)[C@]2(C)CC3)O[C@@H]1C (some centres not stated)
inactive: activity change, negative = cytotoxicity (C33A) 4.84% [at 6.55 µM] | activity change, negative = cytotoxicity (CASKI) 4.57% [at 6.55 µM] | activity change, negative = cytotoxicity (Es-2) 4.09% [at 6.55 µM] | activity change, negative = cytotoxicity (HeLa) 11.1% [at 6.55 µM] | activity change, negative = cytotoxicity (Hek293T) 2.65% [at 6.55 µM] | activity change, negative = cytotoxicity (JEG-3) 11.6% [at 6.55 µM] | activity change, negative = cytotoxicity (OV90) 12.8% [at 6.55 µM] | activity change, negative = cytotoxicity (PA-1) 11.1% [at 6.55 µM] | activity change, negative = cytotoxicity (SKOV3) 0% [at 6.55 µM] | activity change, negative = cytotoxicity (Tov-21-G) 4.85% [at 6.55 µM] | activity change, negative = cytotoxicity (Tov112D) 12.7% [at 6.55 µM]

CC(=O)c1c(O)cc(O[C@@H]2O[C@H](CO)[C@@H](O)[C@H](O)[C@H]2O)cc1O
inactive: Potency (C33A) | Potency (CASKI) | Potency (Es-2) | Potency (HeLa) | Potency (Hek293T) | Potency (JEG-3) | Potency (OV90) | Potency (PA-1) | Potency (SKOV3) | Potency (Tov-21-G) | Potency (Tov112D)

COC(=O)C1=CO[C@@H](O[C@@H]2O[C@H](CO)[C@@H](O)[C@H](O)[C@H]2O)C2C1C(=O)C[C@H]2C (some centres not stated)
inactive: Potency (C33A) | Potency (CASKI) | Potency (Es-2) | Potency (HeLa) | Potency (Hek293T) | Potency (JEG-3) | Potency (OV90) | Potency (PA-1) | Potency (SKOV3) | Potency (Tov-21-G) | Potency (Tov112D)

CC(C)CC1OC(=O)C2CCCN2C(=O)CCNC(=O)C(Cc2ccccc2)NC(=O)C(C(C)C)N(C)C(=O)C(C(C)C)N(C)C1=O (configuration not stated) (cyclo([ξLac(3-iPr)][NMeV][NMeV]F[βAla]P); configuration not given here)
inactive: Potency (C33A) | Potency (CASKI) | Potency (Es-2) | Potency (HeLa) | Potency (Hek293T) | Potency (JEG-3) | Potency (OV90) | Potency (PA-1) | Potency (SKOV3) | Potency (Tov-21-G) | Potency (Tov112D)

C[C@H](Oc1ccc(S(C)(=O)=O)cc1C(=O)N1CCN(c2ncc(C(F)(F)F)cc2F)CC1)C(F)(F)F
inactive: Potency (C33A) | Potency (CASKI) | Potency (Es-2) | Potency (HeLa) | Potency (Hek293T) | Potency (JEG-3) | Potency (OV90) | Potency (PA-1) | Potency (SKOV3) | Potency (Tov-21-G) | Potency (Tov112D)

COC(=O)C1=CO[C@@H](O[C@@H]2O[C@H](CO)[C@@H](O)[C@H](O)[C@H]2O)[C@@H]2C(CO)=CC[C@]12O
inactive: Potency (C33A) | Potency (CASKI) | Potency (Es-2) | Potency (HeLa) | Potency (Hek293T) | Potency (JEG-3) | Potency (OV90) | Potency (PA-1) | Potency (SKOV3) | Potency (Tov-21-G) | Potency (Tov112D)
